From PubChem BioAssay (NCI)
About 83,000 compounds went through this panel and 20% of them were active in at least one assay; those are over-represented in the sample as a whole.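 A percent growth of 40 corresponds to 60% growth inhibition; 0 means no net growth; -100 means all cells died. Active threshold: below 10.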 Values without a mark were called inactive. Activity calls are given as the source filed them.

What was measured:
Assay in all cases: NCI-60 one-dose screen, 48 h (100 = growth as untreated, 0 = no growth, -100 = all killed)
Conditions in all cases: 10 µM unless noted
[1] = test system: NCI-H23 lung
[2] = test system: NCI-H322M lung
[3] = test system: HOP-62 NSCLC
[4] = test system: NCI-H460 lung
[5] = test system: HOP-92 NSCLC
[6] = test system: NCI-H522 lung
[7] = test system: A549/ATCC NSCLC
[8] = test system: 786-0 renal
[9] = test system: COLO 205 colon
[10] = test system: DU-145 prostate
[11] = test system: K-562 leukemia
[12] = test system: MALME-3M melanoma
[13] = test system: MDA-MB-231 breast
[14] = test system: RXF 393 renal
[15] = test system: SF-268 CNS
[16] = test system: SF-295 CNS
[17] = test system: SF-539 CNS
[18] = test system: UACC-257 melanoma
[19] = test system: M14 melanoma
[20] = test system: HCT-15 colon

Compound | growth [1] | growth [2] | growth [3] | growth [4] | growth [5] | growth [6] | growth [7] | growth [8] | growth [9] | growth [10] | growth [11] | growth [12] | growth [13] | growth [14] | growth [15] | growth [16] | growth [17] | growth [18] | growth [19] | growth [20]
CCCN1C(=O)N(CCC)C2C1NN=c1s/c(=C3\C(=O)N(C(C)C)c4ccccc43)c(=O)n12 (stereo not given) | 76% | 78% | 41.9% | 35.3% | 27.1% | 22.4% | 43.9% | -6.03% (active) | 43.8% | 53.5% | 11.3% | 36.5% | 41.8% | 12.2% | 46.8% | 22.2% | 23.1% | 53.8% | 37.8% | 24.4%
COc1ccc(C(=O)Nc2ccc3nc(N4CCCCC4)cc(C)c3c2)cc1OC | 96.8% | 117% | 115% | 51.9% | 40.8% | 98.3% | 85.2% | 85.4% | 95.9% | 83.9% | -18.6% (active) | 64.8% | 48.3% | 92.3% | 89.5% | 48.6% | 82.2% | 102% | 83.9% | 31.6%
COc1ccc(C2=Nn3c(NN)nnc3SC2)cc1 | 95.9% | 95.2% | 104% | 112% | 105% | 75.5% | 87.2% | 104% | 108% | 103% | 83.3% | 109% | 103% | 95.8% | 100% | 106% | 95.6% | 84.3% | 113% | 114%
Cc1ccc(Cc2cnc(NC(=O)CN3C(=O)/C(=C\c4ccccc4)SC3=S)s2)cc1 | 103% | 109% | 109% | 103% | 113% | 94.7% | 103% | 105% | 116% | 111% | 101% | 104% | 108% | 113% | 101% | 101% | 100% | 107% | 107% | 103%
CCC1=C[C@]2(C3CC(=O)N(c4ccccc4)C3=O)CC(C(C)(C)C)C[C@@H]2[C@@H]2C(=O)N(c3ccccc3)C(=O)[C@H]12 (stereo not given in full) | 95.2% | 69.3% | 82.1% | 93.3% | 84.5% | 57.3% | 68.7% | 83.8% | 93.3% | 92% | 83.7% | 91.5% | 81.4% | 87.3% | 78.5% | 93.6% | 95.3% | 57.1% | 83.7% | 87.7%
O=C(Nc1ccc(F)cc1F)c1cc(Br)ccc1O | -12.6% (active) | 0.898% (active) | -8.56% (active) | 4.52% (active) | -25.6% (active) | -12.2% (active) | 5.78% (active) | 3.19% (active) | 7.66% (active) | 13.2% | 4.71% (active) | -30.1% (active) | -29.9% (active) | -5.34% (active) | 7.16% (active) | -24.5% (active) | 4.41% (active) | -15% (active) | 7.28% (active) | 9.98% (active)
O=C(Nc1ncc(Cc2cccc(C(F)(F)F)c2)s1)C1COc2ccccc2O1 (stereo not given) | 88.6% | 91.2% | 92.1% | 97.7% | 72.2% | 67.8% | 74.7% | 99.2% | 104% | 105% | 63.3% | 71.8% | 95.1% | 79% | 87.6% | 86.4% | 95.8% | 88.1% | 88.5% | 72%
NC(CCc1nc2ccccc2c(=O)[nH]1)C(=O)O (stereo not given) | 105% | 97.8% | 103% | 108% | 108% | 91.7% | 105% | 101% | 115% | 120% | 96.7% | 104% | 103% | 115% | 106% | 104% | 105% | 105% | 105% | 101%
COc1ccc(Cn2c(Br)c3c(c2Br)-c2nc(NC(=O)c4ccc(OC)cc4)sc2CC3)cc1 | 81.3% | 56.4% | 68.6% | 77.4% | 50.6% | 72% | 79.7% | 61.8% | 103% | 78% | 79.2% | 4.4% (active) | 52.6% | 57% | 72% | 57.7% | 52.1% | 78.5% | 80.4% | 92.8%
COc1ccccc1C(=O)O/N=C(\N)Cc1cccc2ccccc12 | 80.9% | 97.6% | 94.6% | 70.7% | 91% | 85% | 70.1% | 106% | 67.8% | 99.1% | 75.7% | 23.6% | 77.3% | 102% | 80.9% | 52.2% | 97.2% | 73.9% | 86.3% | 75.7%
NC(CCl)=NCCC[C@H](N)C(=O)O | 98.3% | 99.5% | 126% | 101% | 98.3% | 95.4% | 97.8% | 106% | 104% | 111% | 111% | 146% | 95.8% | 100% | 108% | 81.1% | 103% | 87.6% | 88.9% | 93.7%
Nc1n[nH]c2ccc([C@@H]3Nc4ccc5[nH]ncc5c4[C@H]4[C@H]5CCC(C5)[C@H]43)cc12 | 31.4% | 42.7% | 35.7% | 3.93% (active) | 33.7% | -21.4% (active) | 18.5% | 24.1% | 0.265% (active) | 7.74% (active) | 9.58% (active) | 52.2% | 11.8% | 25.6% | 25% | 14% | -15.8% (active) | 69.4% | 8.3% (active) | 16.5%
O=Cc1c(OCc2cnnn2CC(=O)Nc2ccc(Br)cc2)ccc2ccccc12 | 86.4% | 96.1% | 97.7% | 97.3% | 85.7% | 77.2% | 91.6% | 102% | 106% | 96.9% | 91.4% | 88.4% | 84.4% | 100% | 92.7% | 88.9% | 96.3% | 87% | 98.6% | 80.4%
O=C(CSc1ccc2nnc(-c3cccc(F)c3)n2n1)Nc1ccc2c(c1)OCO2 | 76.5% | 85% | 81.4% | 81.1% | -6.23% (active) | 85.4% | 52.8% | 93.6% | 112% | 77.1% | 74.2% | 81% | 48.9% | 98.5% | 51.3% | 91.6% | 84.3% | 94.8% | 83.9% | 66.1%
O=c1cc(NC2CCN(CCCc3ccccc3)CC2)c2cc(Cl)ccc2o1 | -1.92% (active) | 0.794% (active) | 0.321% (active) | -6.31% (active) | -26.1% (active) | -31.2% (active) | 0.692% (active) | 18.1% | -98.4% (active) | 15.5% | 5.97% (active) | -30.4% (active) | -62.2% (active) | -25.3% (active) | 17.2% | -44.1% (active) | 19.4% | -31.5% (active) | 4.04% (active) | 14.1%
